Experimental data taken from patent US20220289795, “EFFICIENT METHOD FOR PREPARING PPR PROTEIN AND USE OF THE SAME” (EditForce, Inc., published 2022).

Biological target: T1, v3.1_PPR7 (Artificial Sequence)
T1 chain: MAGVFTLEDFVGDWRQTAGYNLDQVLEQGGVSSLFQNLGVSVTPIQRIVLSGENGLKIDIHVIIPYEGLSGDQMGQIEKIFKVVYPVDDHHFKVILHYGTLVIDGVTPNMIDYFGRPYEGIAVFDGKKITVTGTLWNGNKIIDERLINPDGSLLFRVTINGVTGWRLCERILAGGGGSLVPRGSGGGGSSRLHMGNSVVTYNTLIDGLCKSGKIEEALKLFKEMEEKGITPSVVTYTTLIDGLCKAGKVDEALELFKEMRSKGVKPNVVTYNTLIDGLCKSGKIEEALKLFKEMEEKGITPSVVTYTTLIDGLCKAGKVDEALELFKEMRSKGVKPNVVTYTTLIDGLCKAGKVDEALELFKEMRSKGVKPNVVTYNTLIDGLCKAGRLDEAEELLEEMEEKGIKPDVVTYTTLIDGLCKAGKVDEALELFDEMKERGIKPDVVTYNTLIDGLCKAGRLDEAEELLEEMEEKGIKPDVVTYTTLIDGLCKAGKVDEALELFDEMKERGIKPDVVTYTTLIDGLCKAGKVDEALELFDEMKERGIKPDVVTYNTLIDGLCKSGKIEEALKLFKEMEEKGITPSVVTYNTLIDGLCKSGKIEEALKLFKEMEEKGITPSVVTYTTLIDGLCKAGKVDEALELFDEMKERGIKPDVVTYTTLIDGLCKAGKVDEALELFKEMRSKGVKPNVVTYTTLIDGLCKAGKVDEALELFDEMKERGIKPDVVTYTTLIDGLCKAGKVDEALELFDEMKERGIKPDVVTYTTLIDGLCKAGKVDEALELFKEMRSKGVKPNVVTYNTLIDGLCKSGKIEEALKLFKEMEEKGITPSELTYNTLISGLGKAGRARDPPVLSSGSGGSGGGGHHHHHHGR
Assay: RPB-ELISA
Settings: tags: N-terminal luciferase, C-terminal 6xHis; label: 5'-biotin; ssRNA
Procedure, shortened: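 5′-biotinylated 30-base RNA probes (18-base target) immobilised on streptavidin plates, then bound 30 min at RT by E. coli lysate with luciferase-fused PPR protein (1.5×10⁸ LU/μL) in Tris pH 7.6 buffer. Binding = luminescence minus no-RNA background.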

Row | Sequence | binding signal [log2 luminescence]
1 | GACUCAGGAAUCGGCUCU | 21
2 | GUCAGAGGGUUCUGGAUU | 21.3
3 | GUGGGGGUGGUAGGAAAU | 24.2
4 | GGUGGUGAGGCCCUGGGC | 23.8
5 | GGUUAGAGAUACAGUGUG | 23.4
